# Reference: PubChem BioAssay (Tox21)
# Where “and” joins values, the source holds several entries; their conditions need not be identical. Equal entries are not always repeated. Inconclusive results are not listed. A call without a number means that no potency is given here. More than one record can exist for a structure, and the calls need not agree. Calls of active or inactive are those of the source. Unless noted, calls come from the whole dose curve; as a rule, active = well fitted curve in the direction sought with a large enough effect in the repeat runs; inconclusive = weak or mixed curves; inactive = no such curve, though single readings can be large; an effect the other way counts as inactive or inconclusive.
# Assays:
# [1] = molecular target: Acetylcholinesterase (Homo sapiens) (UniProt P22303); assay: Acetylcholinesterase (AChE) small molecule antagonists: colormetric cell-based qHTS assay (AID 1347395; calls by dose curve; note: nearly all actives have a fitted effect of over 30% in size; note: potency is the fitted concentration of half-maximal effect)
# Procedure, shortened: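 Endogenous AChE of human neuroblastoma SH-SY5Y cells was measured with an Ellman-type DTNB/acetylthiocholine mix. Compound pretreatment lasted 30 min at 37 C; substrate reaction ran 90 min at 37 C.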
# [2] = molecular target: Acetylcholinesterase (Homo sapiens) (UniProt P22303); assay: Acetylcholinesterase (AChE) small molecule antagonists: enzyme-based qHTS assay (AID 1347397; calls by dose curve; note: nearly all actives have a fitted effect of over 55% in size; note: potency is the fitted concentration of half-maximal effect); conditions: Potency: AChE enzyme activity inhibition
# Procedure, shortened: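 First, recombinant human AChE (50 mU/mL as dispensed) received test compound or DMSO. Second, plates stood 30 min at room temperature. Third, DTNB and acetylthiocholine were added, followed by 10 min at room temperature and colorimetric detection.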
# [3] = molecular target: Acetylcholinesterase (Homo sapiens) (UniProt P22303); assay: Acetylcholinesterase (AChE) small molecule antagonists: fluorescence cell-based qHTS assay (AID 1347398; calls by dose curve; note: nearly all actives have a fitted effect of over 50% in size; note: potency is the fitted concentration of half-maximal effect); conditions: Potency: AChE activity
# Procedure, shortened: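 Homogeneous quantitative HTS format. SH-SY5Y cells seeded at 2,000 per well settle overnight at 37 C. Compound pretreatment runs 30 min (37 C, 5% CO2); substrate/probe mix then reacts 40 min at RT before reading 490/520 nm.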
# [4] = molecular target: Acetylcholinesterase (Homo sapiens) (UniProt P22303); assay: Acetylcholinesterase (AChE) small molecule antagonists: enzyme-based qHTS assay with human liver microsomes (AID 1347399; calls by dose curve; note: nearly all actives have a fitted effect of over 60% in size); conditions: Potency: qHTS inhibition
# Procedure, shortened: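 Recombinant human AChE (50 mU/mL in the enzyme mix) and human liver microsomes (0.25 mg/mL final) were preincubated with compound and NADPH (0.25 mg/mL final) for 30 min at 37 C. Acetylthiocholine/DTNB was then added; thiocholine was read colorimetrically after 10 min at room temperature.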
# [5] = molecular target: Cytochrome P450 2C19 (Homo sapiens) (UniProt P33261); assay: Cytochrome P450 Family 2 Subfamily C Member 19 (CYP2C19) small molecule antagonists: luciferase reporter qHTS assay (AID 1671197); note: nearly all actives have a fitted effect of over 65% in size; note: potency is the fitted concentration of half-maximal effect
# Procedure, shortened: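 P450-Glo CYP2C19 system: enzyme-substrate mix with compound 10 min at room temperature, then NADPH regeneration solution, 1 h at 37C. Proluciferin-to-luciferin conversion detected by luminescence after 20 min with detection reagent; ketoconazole as positive control.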
# [6] = molecular target: Cytochrome P450 1A2 (Homo sapiens) (UniProt P05177); assay: Cytochrome P450 Family 1 Subfamily A Member 2 (CYP1A2) small molecule antagonists: luciferase reporter qHTS assay (AID 1671199); note: nearly all actives have a fitted effect of over 50% in size; note: potency is the fitted concentration of half-maximal effect
# Procedure, shortened: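 Luminescence from luciferin formed by CYP1A2 from a proluciferin substrate, read 20 min after detection reagent. Compound was pre-incubated 10 min with enzyme-substrate, and reaction started with NADPH regeneration solution for 1 h at room temperature; furafylline control.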
# [7] = molecular target: Voltage-gated inwardly rectifying potassium channel KCNH2 (Homo sapiens) (UniProt Q12809); assay: Human Ether-a-go-go-Related Gene (hERG) channel small molecule antagonists: fluorescence cell-based qHTS assay (AID 1671200); note: nearly all actives have a fitted effect of over 50% in size; note: potency is the fitted concentration of half-maximal effect
# Procedure, shortened: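 Quantitative HTS in hERG-U2OS cells: thallium entry through the channel reports activity, read as continuous 480/540 nm fluorescence over 2 min after stimulus addition.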
# [8] = molecular target: Cytochrome P450 3A4 (Homo sapiens) (UniProt P08684); assay: Cytochrome P450 Family 3 Subfamily A Member 4 (CYP3A4) small molecule antagonists: luciferase reporter qHTS assay (AID 1671201); note: nearly all actives have a fitted effect of over 50% in size; note: potency is the fitted concentration of half-maximal effect
# Procedure, shortened: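 Inhibition of CYP3A4 is measured as loss of light: the enzyme converts a proluciferin substrate to luciferin, detected luminescently. Reaction ran 1 h at room temperature with NADPH regeneration after a 10 min compound preincubation.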
# [9] = molecular target: Cytochrome P450 2C9 (Homo sapiens) (UniProt P11712); assay: Cytochrome P450 Family 2 Subfamily C Member 9 (CYP2C9) small molecule antagonists: luciferase reporter qHTS assay (AID 1671198); note: nearly all actives have a fitted effect of over 50% in size; note: potency is the fitted concentration of half-maximal effect
# Procedure, shortened: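 Enzyme-substrate mix preincubated with compound 10 min at room temperature; reaction started with NADPH regeneration solution, 1 h 37C. Luminescent luciferin product read after 20 min detection reagent.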
# [10] = molecular target: Cytochrome P450 2D6 (Homo sapiens) (UniProt P10635); assay: Cytochrome P450 Family 2 Subfamily D Member 6 (CYP2D6) small molecule antagonists: luciferase reporter qHTS assay (AID 1671196); note: nearly all actives have a fitted effect of over 50% in size; note: potency is the fitted concentration of half-maximal effect
# Procedure, shortened: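 CYP2D6 activity was followed as luminescence from its luciferin product after a 1 h NADPH-driven reaction at room temperature. Enzyme-substrate mix and compound were pre-incubated for 10 min, and the signal was read 20 min after adding detection reagent.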
# Cytochrome P450 2C19 (Homo sapiens), sequence (P33261 whole entry, looked up): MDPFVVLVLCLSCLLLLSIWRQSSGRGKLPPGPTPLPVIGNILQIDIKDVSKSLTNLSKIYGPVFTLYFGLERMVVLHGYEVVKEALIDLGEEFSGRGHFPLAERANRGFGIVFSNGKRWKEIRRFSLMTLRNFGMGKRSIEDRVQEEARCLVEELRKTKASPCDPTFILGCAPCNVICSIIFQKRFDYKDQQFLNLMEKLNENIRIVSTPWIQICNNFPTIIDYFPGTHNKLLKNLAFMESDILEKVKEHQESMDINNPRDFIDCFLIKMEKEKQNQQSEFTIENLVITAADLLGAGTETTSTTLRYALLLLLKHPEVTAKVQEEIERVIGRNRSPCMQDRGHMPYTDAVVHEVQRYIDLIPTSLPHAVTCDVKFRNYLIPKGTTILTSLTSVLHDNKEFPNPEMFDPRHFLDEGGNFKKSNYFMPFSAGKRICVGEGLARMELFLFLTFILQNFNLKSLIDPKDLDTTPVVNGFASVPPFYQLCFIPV
# Cytochrome P450 2C9 (Homo sapiens), sequence (P11712 whole entry, looked up): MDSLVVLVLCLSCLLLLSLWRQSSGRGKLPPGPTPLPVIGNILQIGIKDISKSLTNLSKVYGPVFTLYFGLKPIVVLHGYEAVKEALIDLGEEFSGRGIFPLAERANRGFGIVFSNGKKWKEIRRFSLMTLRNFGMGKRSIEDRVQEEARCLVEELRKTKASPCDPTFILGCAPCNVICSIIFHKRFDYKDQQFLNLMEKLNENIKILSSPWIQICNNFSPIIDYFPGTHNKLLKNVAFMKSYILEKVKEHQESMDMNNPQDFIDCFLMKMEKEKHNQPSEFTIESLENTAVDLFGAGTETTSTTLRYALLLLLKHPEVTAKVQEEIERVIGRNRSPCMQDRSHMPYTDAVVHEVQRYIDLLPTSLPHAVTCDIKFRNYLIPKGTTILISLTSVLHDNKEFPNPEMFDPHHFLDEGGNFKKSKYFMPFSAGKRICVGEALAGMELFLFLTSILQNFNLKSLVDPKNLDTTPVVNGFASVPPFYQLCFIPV
# Cytochrome P450 3A4 (Homo sapiens), sequence (P08684 whole entry, looked up): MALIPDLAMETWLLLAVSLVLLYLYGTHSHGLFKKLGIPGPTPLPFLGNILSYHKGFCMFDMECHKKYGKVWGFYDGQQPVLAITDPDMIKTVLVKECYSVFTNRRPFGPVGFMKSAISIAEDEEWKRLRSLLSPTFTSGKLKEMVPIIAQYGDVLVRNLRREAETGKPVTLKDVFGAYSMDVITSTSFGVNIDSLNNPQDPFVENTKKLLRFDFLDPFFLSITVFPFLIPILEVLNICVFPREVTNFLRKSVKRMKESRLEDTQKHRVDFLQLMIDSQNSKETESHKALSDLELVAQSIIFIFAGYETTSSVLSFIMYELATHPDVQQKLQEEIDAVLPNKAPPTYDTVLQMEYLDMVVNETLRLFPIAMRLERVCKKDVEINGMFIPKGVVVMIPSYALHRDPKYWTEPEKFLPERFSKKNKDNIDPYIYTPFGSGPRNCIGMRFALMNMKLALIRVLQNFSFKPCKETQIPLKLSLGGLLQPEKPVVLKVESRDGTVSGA
# Cytochrome P450 1A2 (Homo sapiens), sequence (P05177 whole entry, looked up): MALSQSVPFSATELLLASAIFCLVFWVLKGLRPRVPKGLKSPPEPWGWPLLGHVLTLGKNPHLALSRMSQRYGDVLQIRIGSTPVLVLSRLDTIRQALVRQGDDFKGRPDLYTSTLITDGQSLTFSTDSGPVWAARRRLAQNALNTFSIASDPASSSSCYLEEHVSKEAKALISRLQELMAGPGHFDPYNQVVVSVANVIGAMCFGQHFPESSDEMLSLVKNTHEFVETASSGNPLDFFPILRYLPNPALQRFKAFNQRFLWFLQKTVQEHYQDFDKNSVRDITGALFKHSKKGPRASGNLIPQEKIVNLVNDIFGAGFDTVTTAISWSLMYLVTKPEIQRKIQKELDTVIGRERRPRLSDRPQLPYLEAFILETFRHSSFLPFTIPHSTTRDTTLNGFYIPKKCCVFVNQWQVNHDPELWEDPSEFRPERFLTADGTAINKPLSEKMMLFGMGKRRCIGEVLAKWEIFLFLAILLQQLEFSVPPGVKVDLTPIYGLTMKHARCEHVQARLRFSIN
# Voltage-gated inwardly rectifying potassium channel KCNH2 (Homo sapiens), sequence (Q12809 whole entry, looked up): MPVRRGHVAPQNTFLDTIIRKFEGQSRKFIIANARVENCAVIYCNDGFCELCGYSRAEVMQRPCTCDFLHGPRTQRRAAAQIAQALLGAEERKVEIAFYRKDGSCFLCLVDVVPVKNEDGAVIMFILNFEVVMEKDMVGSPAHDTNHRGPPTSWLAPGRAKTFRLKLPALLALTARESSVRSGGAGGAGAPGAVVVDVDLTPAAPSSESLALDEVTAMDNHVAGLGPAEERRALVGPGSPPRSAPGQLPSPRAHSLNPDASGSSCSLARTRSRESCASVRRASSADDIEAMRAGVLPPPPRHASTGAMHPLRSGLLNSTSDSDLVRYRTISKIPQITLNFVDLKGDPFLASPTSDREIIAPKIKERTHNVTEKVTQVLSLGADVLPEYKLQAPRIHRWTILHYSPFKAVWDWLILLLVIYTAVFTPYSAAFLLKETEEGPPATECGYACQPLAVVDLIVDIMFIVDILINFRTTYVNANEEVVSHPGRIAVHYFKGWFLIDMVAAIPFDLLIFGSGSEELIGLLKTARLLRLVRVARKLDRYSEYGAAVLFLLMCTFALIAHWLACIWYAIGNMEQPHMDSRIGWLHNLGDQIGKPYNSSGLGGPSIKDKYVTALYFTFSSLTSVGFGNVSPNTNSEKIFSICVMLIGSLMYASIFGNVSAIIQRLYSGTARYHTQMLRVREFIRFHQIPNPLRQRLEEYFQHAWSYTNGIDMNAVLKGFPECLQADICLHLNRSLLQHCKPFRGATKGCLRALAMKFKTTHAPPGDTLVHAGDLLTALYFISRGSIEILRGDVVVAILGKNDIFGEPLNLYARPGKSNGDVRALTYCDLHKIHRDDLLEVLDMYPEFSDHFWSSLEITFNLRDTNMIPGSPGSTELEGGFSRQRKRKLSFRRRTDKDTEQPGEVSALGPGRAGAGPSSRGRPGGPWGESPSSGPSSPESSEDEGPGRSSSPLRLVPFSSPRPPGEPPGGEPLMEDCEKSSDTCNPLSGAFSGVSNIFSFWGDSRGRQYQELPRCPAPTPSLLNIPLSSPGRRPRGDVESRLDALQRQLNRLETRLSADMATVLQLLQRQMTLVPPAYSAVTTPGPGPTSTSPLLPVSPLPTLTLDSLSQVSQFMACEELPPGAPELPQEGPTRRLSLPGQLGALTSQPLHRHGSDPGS
# Acetylcholinesterase (Homo sapiens), sequence (P22303 whole entry, looked up): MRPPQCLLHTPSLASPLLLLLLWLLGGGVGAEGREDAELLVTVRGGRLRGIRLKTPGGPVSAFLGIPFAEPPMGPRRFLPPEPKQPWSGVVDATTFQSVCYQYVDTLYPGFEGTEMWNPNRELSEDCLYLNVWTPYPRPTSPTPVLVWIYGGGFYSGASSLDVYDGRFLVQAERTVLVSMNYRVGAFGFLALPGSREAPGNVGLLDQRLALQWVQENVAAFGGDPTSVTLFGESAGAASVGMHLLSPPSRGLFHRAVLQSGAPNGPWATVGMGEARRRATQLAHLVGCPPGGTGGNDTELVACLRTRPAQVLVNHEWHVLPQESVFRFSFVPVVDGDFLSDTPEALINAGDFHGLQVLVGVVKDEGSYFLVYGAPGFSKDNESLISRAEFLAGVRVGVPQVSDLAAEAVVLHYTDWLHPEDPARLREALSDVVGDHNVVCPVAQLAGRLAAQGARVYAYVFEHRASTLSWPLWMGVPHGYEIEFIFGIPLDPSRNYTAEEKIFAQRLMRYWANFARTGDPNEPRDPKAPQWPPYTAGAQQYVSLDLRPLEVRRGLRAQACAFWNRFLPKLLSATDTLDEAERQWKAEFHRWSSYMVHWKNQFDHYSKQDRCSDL
# Cytochrome P450 2D6 (Homo sapiens), sequence (P10635 whole entry, looked up): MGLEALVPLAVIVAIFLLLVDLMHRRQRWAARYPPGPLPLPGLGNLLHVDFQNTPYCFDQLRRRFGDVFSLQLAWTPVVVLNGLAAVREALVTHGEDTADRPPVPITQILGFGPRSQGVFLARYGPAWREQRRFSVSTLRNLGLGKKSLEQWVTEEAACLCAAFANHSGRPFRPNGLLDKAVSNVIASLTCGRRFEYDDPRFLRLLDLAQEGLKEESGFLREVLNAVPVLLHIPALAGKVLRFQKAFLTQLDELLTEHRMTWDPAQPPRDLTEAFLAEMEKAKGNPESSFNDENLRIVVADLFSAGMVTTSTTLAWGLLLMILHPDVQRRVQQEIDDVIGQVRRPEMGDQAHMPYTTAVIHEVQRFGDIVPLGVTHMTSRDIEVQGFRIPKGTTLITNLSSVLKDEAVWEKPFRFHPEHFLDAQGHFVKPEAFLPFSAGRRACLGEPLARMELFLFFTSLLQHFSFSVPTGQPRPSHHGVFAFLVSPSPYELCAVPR
SMILES,Potency [1],Potency [2],Potency [3],Potency [4],Potency [5],Potency [6],Potency [7],Potency [8],Potency [9],Potency [10]
CCCCNC(=O)n1c(NC(=O)OC)nc2ccccc21,inactive,inactive,inactive,inactive,79.3 µM (active),25.1 µM (active) and 28.3 µM (active),inactive,inactive,–,–
O=P(O)(O)CCCl,40.7 µM (active) and 39.8 µM (active),inactive,inactive,inactive,inactive,inactive,inactive,inactive,inactive,–
C=CCc1ccc(OC)cc1,inactive,inactive,inactive,inactive,inactive,–,inactive,–,inactive,–
O=C(O)C(F)(F)C(F)(F)C(F)(F)C(F)(F)C(F)(F)C(F)(F)C(F)(F)F,inactive,inactive,inactive,inactive,79.6 µM (active) and inactive,inactive,inactive,inactive,1.78 µM (active) and 2.51 µM (active),–
CC(C)N(C(=O)SCC(Cl)=C(Cl)Cl)C(C)C,inactive,inactive,inactive,–,35.1 µM (active) and 5.03 µM (active),inactive,27.5 µM (active),inactive,inactive and 31.7 µM (active),inactive
O=C(Nc1ccc(Br)cc1)c1cc(Br)cc(Br)c1O,inactive,inactive,inactive,inactive,inactive,2.82 µM (active) and 35.6 µM (active) and 17.4 µM (active),inactive,–,35.5 µM (active) and 17.8 µM (active) and 15.5 µM (active),–
O=P(Oc1ccccc1)(Oc1ccccc1)Oc1ccccc1,19.9 µM (active) and 20 µM (active),7.06 µM (active) and 11.2 µM (active),2.51 µM (active) and 3.56 µM (active),–,2.81 µM (active) and 5.64 µM (active),9.98 µM (active) and 11.2 µM (active),21.8 µM (active) and 38.9 µM (active),inactive,6.3 µM (active) and 6.33 µM (active),inactive
c1nc[nH]n1,inactive,inactive,inactive,–,inactive,62 µM (active) and 71 µM (active),inactive,inactive,inactive,inactive
C=CCc1ccc2c(c1)OCO2,inactive,inactive,inactive,inactive,inactive,28.3 µM (active),inactive,inactive,inactive,–
Oc1cc(Cl)c(Cl)cc1Cl,inactive,inactive,inactive,inactive,inactive,22.3 µM (active) and 20 µM (active) and 22.4 µM (active),inactive,inactive,inactive,–
Nc1ccc(-c2ccc(N)c(N)c2)cc1N,–,–,–,–,19.9 µM (active) and 3.56 µM (active),35.5 µM (active),inactive,5.01 µM (active) and 2.83 µM (active),17.8 µM (active) and 2.83 µM (active),–
CCCCCCCCCCCOC(=O)c1ccccc1C(=O)OCCCCCCCCCCC,inactive,inactive,inactive,–,inactive,inactive,inactive,inactive,inactive,–
Oc1cc(Cl)ccc1Cl,inactive,inactive,inactive,–,inactive,36.6 µM (active) and 31.7 µM (active),inactive,inactive,inactive,–
CN(C)c1ccc(C(=O)c2ccc(N(C)C)cc2)cc1,inactive,inactive,inactive,–,8.85 µM (active) and 8.94 µM (active),17.7 µM (active) and 14.2 µM (active),–,–,31.7 µM (active),–
CC(C)Oc1cc(-n2nc(C(C)(C)C)oc2=O)c(Cl)cc1Cl,inactive,inactive,inactive,–,7 µM (active) and 3.99 µM (active),1.4 µM (active) and 2.83 µM (active),–,inactive,27.9 µM (active) and 25.2 µM (active),–
CCOCN(C(=O)CCl)c1c(C)cccc1CC,33.6 µM (active) and inactive,inactive,inactive,–,9.47 µM (active) and 15.9 µM (active),33.6 µM (active) and inactive,inactive,inactive,30 µM (active) and 39.9 µM (active),inactive
Nc1ccc(-c2ccccc2)cc1,inactive,inactive,inactive,–,11.6 µM (active) and 11.2 µM (active),1.83 µM (active) and 6.33 µM (active),inactive,6.5 µM (active) and 20 µM (active),13 µM (active) and 12.6 µM (active),35.6 µM (active)
CCOC(=S)S,–,–,–,–,–,–,inactive,–,–,–
CCN(CC)C(=O)SCc1ccc(Cl)cc1,inactive,inactive,inactive,–,581 nM (active) and 564 nM (active),13 µM (active) and 15.9 µM (active),–,inactive,32.7 µM (active) and 25.2 µM (active),inactive
CCC(C)(c1ccc(O)cc1)c1ccc(O)cc1,inactive,inactive,inactive,–,inactive,inactive,inactive,10 µM (active) and 15.9 µM (active),28.2 µM (active) and 22.4 µM (active),–
Nc1c(Cl)cc([N+](=O)[O-])cc1Cl,inactive,inactive,inactive,–,40.2 µM (active) and 56.4 µM (active),1.79 µM (active) and 2.52 µM (active),inactive,inactive,inactive,–
CCC(C)c1ccc(O)cc1 (configuration not stated),inactive,inactive,inactive,–,inactive,35.9 µM (active) and 31.7 µM (active),inactive,inactive,–,inactive

SMILES,Potency [1],Potency [2],Potency [3],Potency [4],Potency [5],Potency [6],Potency [7],Potency [8],Potency [9],Potency [10]
Nn1cnnc1,inactive,inactive,inactive,–,19.3 µM (active) and 71 µM (active),–,inactive,inactive,34.4 µM (active),inactive
C=CC(=O)OCCO,inactive,inactive,inactive,–,inactive,–,inactive,inactive,inactive,–
CCN(CC)C(=O)/C(Cl)=C(\C)OP(=O)(OC)OC,–,inactive,–,–,inactive,inactive and 39.9 µM (active),inactive,inactive,inactive,inactive
O=Cc1ccco1,inactive,inactive,inactive,–,inactive,inactive,inactive,inactive,inactive,inactive
Cc1c(COC(=O)[C@@H]2[C@H](/C=C(\Cl)C(F)(F)F)C2(C)C)cccc1-c1ccccc1,inactive,inactive,inactive,–,7.79 µM (active) and 8.91 µM (active),inactive,inactive,inactive,19.6 µM (active) and 11.2 µM (active),–
COc1ccc(C(CN(C)C)C2(O)CCCCC2)cc1 (configuration not stated),–,–,–,–,–,–,inactive,–,–,–
c1ccc(-c2cccc(-c3ccccc3)c2)cc1,inactive,inactive,inactive,–,20.2 µM (active) and 8.94 µM (active),5.7 µM (active) and 5.64 µM (active),inactive,inactive,28.6 µM (active) and 31.7 µM (active),–
O=c1oc2ccccc2c(O)c1C(CC(O)c1ccc(-c2ccc(Br)cc2)cc1)c1ccccc1 (configuration not stated),inactive,inactive,inactive,–,–,inactive,inactive,–,3.37 µM (active) and 3.47 µM (active),inactive
Oc1cc(Cl)ccc1Oc1ccc(Cl)cc1Cl,inactive,inactive,–,inactive,459 nM (active) and 389 nM (active),30.1 µM (active) and 17.4 µM (active),inactive,inactive,–,–
C#CCOS(=O)OC1CCCCC1Oc1ccc(C(C)(C)C)cc1 (configuration not stated),inactive,inactive,inactive,–,895 nM (active) and 710 nM (active),8.95 µM (active) and 8.94 µM (active),–,1.59 µM (active) and 2.83 µM (active),503 nM (active) and 502 nM (active),–
S=C1NCCN1,–,–,–,–,–,–,inactive,–,–,–
CC(C)(c1cc(Cl)c(O)c(Cl)c1)c1cc(Cl)c(O)c(Cl)c1,inactive,–,–,inactive,35.6 µM (active) and 28.3 µM (active),inactive,inactive,63.3 µM (active),35.6 µM (active) and 31.7 µM (active),inactive
O=C(O)CC[N+](=O)[O-],inactive and 8.94 µM (active),inactive and 28.3 µM (active),inactive and 7.96 µM (active),–,inactive,inactive,inactive,inactive,–,–
COP(=S)(OC)Oc1ccc([N+](=O)[O-])cc1,25.2 µM (active),inactive,inactive and 35.6 µM (active),–,8.95 µM (active) and 2.52 µM (active),7.11 µM (active) and 2 µM (active),inactive,17.8 µM (active),35.6 µM (active) and 12.6 µM (active),inactive and 35.6 µM (active)
Nc1ccncc1,inactive,inactive,inactive,–,inactive,–,inactive,inactive,–,inactive
CCC(CC)Nc1c([N+](=O)[O-])cc(C)c(C)c1[N+](=O)[O-],inactive,inactive,inactive,–,36.1 µM (active) and 10 µM (active),28.6 µM (active) and 17.8 µM (active),inactive,–,32.1 µM (active) and 25.2 µM (active),–
CC(O)CCO (configuration not stated),inactive,inactive,inactive,–,inactive and 71 µM (active),inactive,inactive,inactive,inactive,–
CC(C)=CC1C(C(=O)OCc2coc(Cc3ccccc3)c2)C1(C)C (configuration not stated),inactive,inactive,inactive,–,8.95 µM (active) and 6.32 µM (active),28.2 µM (active),inactive,–,7.98 µM (active) and 3.55 µM (active),–
ClC1C(Cl)C(Cl)C(Cl)C(Cl)C1Cl (configuration not stated),–,–,–,–,–,–,39.7 µM (active) and inactive and 43.6 µM (active),–,32.4 µM (active) and 35.6 µM (active) and 31.7 µM (active),inactive and 39.9 µM (active) and 71 µM (active)
C#C[C@]1(O)CC[C@H]2[C@@H]3CCC4=CC(=O)CC[C@]4(C)[C@H]3CC[C@@]21C,inactive,inactive,inactive,–,6.33 µM (active) and 1.38 µM (active),–,–,inactive,–,inactive
NC(=S)Nc1ccccc1,inactive,inactive,inactive,–,4.06 µM (active) and inactive,25.6 µM (active) and inactive,inactive,5.73 µM (active) and inactive,25.6 µM (active) and inactive,9.09 µM (active) and 35.6 µM (active)
